This passage reports z-score results from PubChem BioAssay.

Activity calls are given as the source filed them.

Test [1] is described as follows: A549 cell viability effects, profiling panel, calcein-AM fluorescence, 48 h, basal (AID 1162). The following applies: higher = more signal.
The nature of test [2]: adipocyte viability effects, profiling panel, cell-based, 3T3-L1 adipocytes, calcein-AM fluorescence, 48 h, basal (AID 1163). The following applies: 3T3-L1 adipocytes viability, higher = more signal.
Test [3] in a line: HepG2 cell viability effects, profiling panel, calcein-AM fluorescence, 48 h, basal (AID 1164). To be noted: higher = more signal.
A short description of test [4]: MM1S cell viability effects, profiling panel, calcein-AM fluorescence, 48 h, basal (AID 1165).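 Further: viability of MM1S multiple myeloma cells under basal unstimulated conditions.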 The following applies: higher = more signal.
Test [5] is described as follows: basal RPMI8226 viability, no added stimulus, profiling panel, cell-based, calcein-AM fluorescence, 48 h, PK04 Diversity Set (AID 1166).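 Further: cells grown under basal conditions without added stimulus.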 To be noted: RPMI8226 myeloma viability, higher = more signal.
A short description of test [6]: basal HepG2 mitochondrial membrane potential changes, profiling panel, cell-based, JC-1 fluorescence, 24 h, 100 nL compound (AID 1167). The following applies: higher = more signal.
A short description of test [7]: basal 3T3-L1 adipocyte mitochondrial potential changes, profiling panel, cell-based, JC-1 fluorescence, 3T3-L1 adipocytes, 24 h, 100 nL compound (AID 1168). To be noted: JC-1 mitochondrial fluorescence, higher = more signal, called active from +8 up or from −8 down.
The nature of test [8]: basal RPMI8226 mitochondrial membrane potential changes, profiling panel, cell-based, JC-1 fluorescence, 24 h, 100 nL compound (AID 1169). The following applies: RPMI8226 myeloma, JC-1 mitochondrial potential fluorescence, higher = more signal.
Test [9] can be described thus: basal MM1S mitochondrial membrane potential changes, profiling panel, cell-based, JC-1 fluorescence, 24 h, 100 nL compound (AID 1170). To be noted: higher = more signal.
A short description of test [10]: A549 lung cancer cell viability effects, profiling panel, resazurin fluorescence, 24 h, PK04 Diversity Set (AID 1171). To be noted: higher = more signal, called active from +8 up or from −8 down. On the technique in general: Alamar Blue is a resazurin reagent that responds to reducing activity.
Further: test concentration not given here.

As to `CN1C(=O)C2C=CC(C(O)COCc3ccccc3)N(N(c3ccccc3)c3ccccc3)C2C1=O` (stereo not given), the z-score was 1.52 in [1]; -1.5 in [2]; 0.688 in test [3]; -3.79 in test [4]; -3.67 in [5]; 0.0589 in test [6]. The z-score in [7] is -1.12 (inactive); in [8], -0.974; in test [9], -1.34; in test [10], 0.419 (inactive).

`C=CCC(OC(C)=O)[C@@H]1[C@@H](N(Cc2cc3ccccc3o2)C(=O)c2ccc(C)cc2)c2cc(OCCCO)ccc2N1C(=O)Cc1ccc(OC)cc1` (stereo not given in full): the z-score is 1.09 in test [1]; 0.426 in test [2]; 0.979 in [3]; -0.143 in [4]; 0.166 in test [5]; 2.52 in test [6]. The z-score in test [7] is 0.235 (inactive); in test [8], 0.83; in test [9], 0.449; in test [10], 0.951 (inactive).

As to `COC1OC[C@]2(C)[C@H]3C4=C(CN2C(=O)OC(C)(C)C)[C@H](C)C(CO)C(CO)C4CC[C@@H]13` (stereo not given in full), the z-score in [1] was 0.657; in [2], 0.281; in test [3], 1.3; in test [4] it was 0.728; in test [5] it was -0.944; in test [6] it was 2.82. In addition, the z-score is 0.0682 (inactive) in [7], 0.287 in test [8], -1.08 in [9] and -0.634 (inactive) in test [10].

`COCCOC(=O)N1C(=O)[C@@]2(c3cc(C#Cc4ccc(OC)cc4)ccc31)[C@H](C(=O)Nc1nc3ccccc3s1)[C@H]1C(=O)O[C@H](c3ccccc3)[C@H](c3ccccc3)N1[C@@H]2c1ccc(OCCO)cc1`: the z-score was -0.205 in test [1]; -0.106 in test [2]; -1.07 in test [3]; -1.59 in test [4]; -0.482 in test [5]; -3.17 in test [6]. Further, the z-score in [7] is 2.92 (inactive); in test [8], -0.604; in test [9] it was -1.44; in [10], -0.0799 (inactive).

Consider `C=C(COC)/C(=C/C[C@H](OC(C)=O)c1ccc(OCCO)cc1)c1cc(C(=O)OC)ccc1OC`, for which the z-score in [1] is 1.82; in test [2] it was 0.852; in [3], 0.883; in test [4], -1.01; in test [5] it was 0.598; in test [6], 2.6. Besides, the z-score in test [7] is 1.57 (inactive); in test [8] it was 0.0179; in test [9] it was -0.444; in test [10], 1.47 (inactive).

On to `CC(C)(C)OC(=O)CC[C@]1(C(=O)NCC(O)CO)N=C(c2ccc(OCCCO)cc2)O[C@H]1c1ccccc1` (stereo not given in full), for which the z-score was 0.156 in test [1]; 0.833 in test [2]; 0.135 in test [3]; 0.709 in test [4]; 0.0887 in test [5]; 0.52 in test [6]. Also, the z-score in test [7] is -0.24 (inactive); in [8], -0.963; in test [9] it was 0.437; in test [10] it was 0.489 (inactive).

As to `COc1ccc(-c2cc3c(c(CCc4ccccc4)n2)[Si](C(C)C)(C(C)C)OC3)cn1`, the z-score in test [1] was 0.342; in [2] it was -0.171; in test [3] it was -0.999; in [4] it was -1.68; in test [5] it was -2.05; in test [6], -0.911. The z-score in test [7] was -0.315 (inactive); in test [8], -0.738; in test [9], -0.24; in test [10], 2.35 (inactive).

Turning to `CCOC(=O)C[C@H]1[C@H](OC(=O)c2cc3ccccc3oc2=O)[C@@H](NC(=O)Cc2ccc(OC)cc2)c2cc(OCCCO)ccc2N1C(=O)c1ccc2ccccc2n1`, the z-score in [1] is 0.167; in test [2], 0.66; in test [3] it was 0.493; in test [4], -0.171; in [5], 0.865; in test [6] it was -0.917. Also, the z-score in test [7] is -0.0891 (inactive); in [8] it was -0.265; in test [9], 0.429; in [10], -0.341 (inactive).

For `CCOC(=O)C[C@H]1[C@H](OC(=O)c2ccc(C(=O)c3ccccc3)cc2)[C@@H](NC(=O)Cc2ccc(OC)cc2)c2cc(OCCCO)ccc2N1C(=O)c1ccccc1`, the z-score in [1] was 0.0281; in [2], -0.005; in [3] it was 0.544; in test [4], -0.272; in test [5], -0.399; in [6], 0.425. The z-score is -0.386 (inactive) in [7], 0.428 in test [8], -0.107 in [9] and 0.69 (inactive) in test [10].

As to `Cc1cc(C)c(C(O)C2C=CC3C(=O)N(c4ccccc4)C(=O)C3N2Nc2ccc(C(C)C)cc2)c(C)c1` (stereo not given), the z-score in test [1] is -0.314; in [2], 0.669; in [3] it was 0.273; in test [4], -0.0101; in [5], -0.792; in test [6] it was -1.37. Besides, the z-score was -1.13 (inactive) in [7], -0.698 in test [8], 0.19 in test [9] and -1.72 (inactive) in test [10].

`CC(=O)c1ccc(C(O)C2C=CC3C(=O)N(c4ccccc4)C(=O)C3N2Nc2ccc(C#N)cc2)cc1` (stereo not given): the z-score in [1] is -0.53; in [2], -0.292; in [3], -0.477; in test [4] it was -0.262; in [5] it was -0.821; in test [6], -1.19. The z-score is -1.06 (inactive) in test [7], -0.257 in test [8], -0.0349 in test [9] and -0.178 (inactive) in test [10].

With `CO[C@H]1O[C@H](CO)[C@@H](OC(=O)Nc2ccc3c(c2)OCO3)[C@H](OC(=O)c2cc3ccccc3[nH]2)[C@H]1OC(=O)c1cc2ccccc2[nH]1`, the z-score in [1] is 0.603; in test [2], 0.477; in [3], 0.463; in [4], -1.98; in test [5] it was 1.11; in test [6], -2.54. Besides, the z-score is 1.27 (inactive) in [7], -0.31 in test [8], -1.29 in [9] and -3.63 (inactive) in test [10].

On to `C=CCN1C(=O)[C@@]2(O[C@@H](CCn3cc([C@H](O)c4ccccc4)nn3)[C@H]([Si](C)(C)c3ccc(OC)cc3)[C@H]2C)c2cc(N3CCC3=O)ccc21`, for which the z-score was 0.36 in test [1]; 0.977 in [2]; 0.0404 in [3]; -1.12 in [4]; -2.81 in [5]; 2.18 in [6]. In addition, the z-score in [7] was 0.385 (inactive); in [8], -1.01; in [9], 0.219; in test [10] it was -1.35 (inactive).

For the compound `C=C(C)[C@@H]1CC=C(C(O)C2C=CC3C(=O)N(c4ccccc4)C(=O)C3N2Nc2ccccc2F)CC1` (stereo not given in full), the z-score was -0.644 in test [1]; -0.466 in test [2]; 0.27 in test [3]; -2.18 in test [4]; 0.123 in test [5]; -1.05 in [6]. Further, the z-score was -1.74 (inactive) in [7], -0.872 in test [8], -0.043 in test [9] and -0.35 (inactive) in [10].

In the case of `COC(=O)C1=CC(CCCO)=CC(C2CC2)N(C)C=C1C(=O)OC` (stereo not given), the z-score is 2.6 in [1]; 0.435 in [2]; 1.45 in [3]; 0.828 in test [4]; 2.02 in test [5]; 0.63 in test [6]. Further, the z-score in [7] is -0.757 (inactive); in test [8], -0.225; in [9], -1.27; in [10] it was -0.951 (inactive).
